Records with an inconclusive call do not appear. Activity calls are given as the source filed them. How the source made its calls, unless noted: active means hit-call score of the fitted dose curve at least 0.9, where 1 is the maximum; inconclusive means response in the unintended direction; inactive means score below 0.9.
Experiments:
[1] = ATG_Oct_MLP_CIS: Attagene CIS-FACTORIAL HepG2 Assay for human Octamer-Binding Transcription Factor (Oct) (AID 2282993; active means hit-call score of the fitted dose curve at least 0.9, where 1 is the maximum; inactive means score below 0.9); details: HepG2 Attagene cis-factorial Oct reporter, mRNA; actives raise or lower the signal
Method in brief: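 After 24 h compound exposure, transfected HepG2 cells were lysed for total RNA; reporter-specific cDNA was PCR-amplified, fluorescently labelled and sized by capillary electrophoresis. Bidirectional curve fitting used DMSO as baseline.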

[2] = biological target: human Peroxisome Proliferator-activated Receptor delta (PPARd), PPARD (gene 5467) (UniProt Q03181); test: ATG_PPARd_TRANS: Attagene TRANS-FACTORIAL HepG2 Assay for human Peroxisome Proliferator-activated Receptor delta (PPARd) (AID 2283002)
Method in brief: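 Read-out is induced reporter mRNA, quantified by RT-PCR with fluorescent labelling and capillary electrophoresis after 24 h dosing. Cells are HepG2 transiently carrying multiple GAL4-UAS reporter units driven by exogenous NR-GAL4 chimeras; DMSO serves as baseline.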

[3] = biological target: human Retinoic Acid Receptor beta (RARb), RARB (gene 5915) (UniProt P10826); test: ATG_RARb_TRANS: Attagene TRANS-FACTORIAL HepG2 Assay for human Retinoic Acid Receptor beta (AID 2283004)
Method in brief: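 Fluorescent capillary-electrophoresis detection of GAL4-UAS reporter mRNA defines the endpoint, with induction over DMSO-treated wells scored as activity. Transiently transfected human hepatoma HepG2 cells expressing exogenous NR–Gal4 proteins are exposed to test chemicals for 24 h.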

[4] = biological target: Peroxisome proliferator-activated receptor gamma (Homo sapiens) (UniProt P37231); test: ATG_PPARg_TRANS: Attagene TRANS-FACTORIAL HepG2 Assay for human Peroxisome Proliferator-activated Receptor-gamma (PPARg) (AID 2283007)
Method in brief: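 Chimeric NR-Gal4 transactivation is measured in transiently transfected HepG2 cells by reporter mRNA induction at 24 h. Detection uses RT-PCR with fluorescent labelling and capillary electrophoresis; DMSO defines baseline.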

[5] = biological target: Nuclear receptor subfamily 1 group I member 2 (Homo sapiens) (UniProt O75469); test: ATG_PXR_TRANS: Attagene TRANS-FACTORIAL HepG2 Assay for human Pregnane X Receptor (PXR) (AID 2283008)
Method in brief: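 HepG2 cells transiently transfected with GAL4-UAS reporter units and PXR-Gal4 chimera, exposed 24 h. Reporter mRNA quantified by RT-PCR, fluorescent labelling, HpaI digestion and capillary electrophoresis; gain of signal vs DMSO.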

[6] = biological target: human Retinoic Acid Receptor gamma (RARg), RARG (gene 5916) (UniProt P13631); test: ATG_RARg_TRANS: Attagene TRANS-FACTORIAL HepG2 Assay for human Retinoic Acid Receptor gamma (RARg) (AID 2283009)
Method in brief: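 HepG2 transiently transfected with GAL4-UAS reporter units and chimeric NR-Gal4 constructs; 24 h compound exposure. Reporter mRNA quantified by RT-PCR, FAM labeling, HpaI digestion and capillary electrophoresis; gain-of-signal versus DMSO.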

[7] = biological target: human Retinoid X Receptor beta (RXRb), RXRB (gene 6257) (UniProt P28702); test: ATG_RXRb_TRANS: Attagene TRANS-FACTORIAL HepG2 Assay for human Retinoid X Receptor beta (RXRb) (AID 2283013)
Method in brief: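 HepG2 cells were transiently transfected with multiplexed GAL4-UAS reporters and a chimeric RXRb-Gal4 construct, then exposed for 24 h. Reporter mRNA was quantified by RT-PCR, FAM labeling, HpaI digestion and capillary electrophoresis; gain of signal was scored against DMSO.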

[8] = biological target: human Thyroid Receptor alpha (THRa1), THRA (gene 7067) (UniProt P10827); test: ATG_THRa1_TRANS: Attagene TRANS-FACTORIAL HepG2 Assay for human Thyroid Receptor alpha (THRa1) (AID 2283014)
Method in brief: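 Measured here is mRNA from a GAL4-UAS reporter in transfected HepG2 cells carrying a Gal4-fused receptor, 24 h post-dose. DMSO served as negative control and baseline.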

[9] = biological target: human Peroxisome Proliferator-activated Receptor alpha (PPARa), PPARA (gene 5465) (UniProt Q07869); test: ATG_PPARa_TRANS: Attagene TRANS-FACTORIAL HepG2 Assay for human Peroxisome Proliferator-activated Receptor alpha (PPARa) (AID 2283001);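 on AC50: potency for gain of reporter signal over DMSO so agonist or activator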
Method in brief: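 Read-out is fluorescence of reporter cDNA fragments resolved by capillary electrophoresis after RT-PCR. Human HepG2 liver cells carried transfected PPARa-Gal4 chimera and GAL4-UAS reporter units, treated 24 h; activity scored as increase over DMSO.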

[10] = BSK_3C_uPAR: BioMAP Diversity Plus: 3C Assay for Urokinase-type plasminogen activator receptor (uPAR) Biomarker Activity (AID 2282998; active means hit-call score of the fitted dose curve at least 0.9, where 1 is the maximum; inactive means score below 0.9); details: BioMAP 3C HUVEC, uPAR biomarker ELISA; actives raise or lower the signal
Method in brief: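 Values derive from bidirectional curve fitting relative to DMSO, which served as baseline of activity. uPAR was measured by ELISA in human umbilical vein endothelial primary cultures 24 h after compound addition.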

[11] = BSK_3C_VCAM1: BioMAP Diversity Plus: 3C Assay for Vascular cell adhesion molecule 1 (VCAM1) Biomarker Activity (AID 2282999; active means hit-call score of the fitted dose curve at least 0.9, where 1 is the maximum; inactive means score below 0.9); details: BioMAP 3C HUVEC, VCAM1 ELISA, cytokine-stimulated; actives raise or lower the signal
Method in brief: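 Endothelial cells from human umbilical vein are treated with test chemical. At 24 h, VCAM-1 is measured by ELISA, and responses in either direction are fitted relative to DMSO.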

[12] = BSK_4H_Eotaxin3: BioMAP Diversity Plus: 4H Assay for Eotaxin 3 Biomarker Activity (AID 2283000; active means hit-call score of the fitted dose curve at least 0.9, where 1 is the maximum; inactive means score below 0.9;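 further: CCL26 protein level quantified by ELISA in parallel with SRB cytotoxicity check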); details: primary human endothelial cells (HUVEC); actives raise or lower the signal
Method in brief: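 ELISA quantitation of CCL26 (Eotaxin-3) protein from chemically dosed human vascular endothelial cells at 24 h; increases and decreases both scored relative to DMSO-treated baseline.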

[13] = read-out: Intercellular Adhesion Molecule 1 (ICAM1), ICAM1 (gene 3383); test: BSK_3C_ICAM1: BioMAP Diversity Plus: 3C Assay for Intercellular Adhesion Molecule 1 (ICAM1) Biomarker Activity (AID 2283003; active means hit-call score of the fitted dose curve at least 0.9, where 1 is the maximum; inactive means score below 0.9); details: primary human endothelial cells (HUVEC); actives raise or lower the signal
Method in brief: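 HUVEC primary cells stimulated under 3C conditions; ICAM1 measured by ELISA 24 h after compound dosing. Curves fitted bidirectionally against the DMSO baseline. Overt cytotoxicity checked by SRB staining of parallel cultures.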

[14] = BSK_3C_Proliferation: Cell Proliferation Assessment in the BioMAP Diversity Plus: 3C Assay (AID 2283006; active means hit-call score of the fitted dose curve at least 0.9, where 1 is the maximum; inactive means score below 0.9;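 on AC50: potency may reflect either rise or fall in cell number versus DMSO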); details: primary human endothelial cells (HUVEC)
Method in brief: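 Subconfluent HUVEC (3C system) cultured with chemical; relative cell number read at 48 h by sulforhodamine B total-protein staining (0.1% SRB after 10% TCA fixation, 560 nm). Bidirectional fit relative to DMSO.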

[15] = biological target: human RAR-related Orphan Receptor beta (RORb), RORB (gene 6096) (UniProt Q92753); test: ATG_RORb_TRANS: Attagene TRANS-FACTORIAL HepG2 Assay for human RAR-related Orphan Receptor beta (RORb) (AID 2283010)
Method in brief: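 HepG2 cells transiently transfected with GAL4-UAS reporter units expressing chimeric NR-Gal4 protein; reporter mRNA measured 24 h after dosing by RT-PCR, 6-FAM labelling and capillary electrophoresis. Gain-of-signal fitted relative to DMSO baseline.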

[16] = biological target: Retinoic acid receptor RXR-alpha (Homo sapiens) (UniProt P19793); test: ATG_RXRa_TRANS: Attagene TRANS-FACTORIAL HepG2 Assay for human Retinoid X Receptor alpha (RXRa) (AID 2283012)
Method in brief: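 HepG2 cells transiently transfected with GAL4-UAS reporter units and chimeric RXRa-Gal4 protein, treated 24 h. Reporter mRNA measured by RT-PCR, fluorescent labelling, HpaI digestion and capillary electrophoresis. Induction fitted against DMSO.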

[17] = biological target: human RAR-related Orphan Receptor gamma (RORg), RORC (gene 6097) (UniProt P51449); test: ATG_RORg_TRANS: Attagene TRANS-FACTORIAL HepG2 Assay for human RAR-related Orphan Receptor gamma (RORg) (AID 2283011)
Method in brief: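 Chimeric RORg-Gal4 transactivation in transfected HepG2; 24 h exposure; RT-PCR/capillary electrophoresis readout of reporter mRNA, DMSO baseline.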

[18] = biological target: Retinoic acid receptor alpha (Homo sapiens) (UniProt P10276); test: ATG_RARa_TRANS: Attagene TRANS-FACTORIAL HepG2 Assay for human Retinoic Acid Receptor alpha (RARa) (AID 2283005)
Method in brief: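 Reporter transcripts, measured by RT-PCR with fluorescent labeling and capillary electrophoresis after 24 h dosing, reflect activity of an exogenous human RARa–GAL4 fusion in transiently transfected HepG2. Fitted for increase relative to DMSO.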

Sequence of human RAR-related Orphan Receptor gamma (RORg), RORC (gene 6097) (P51449 whole entry, looked up, the tested form may be a part): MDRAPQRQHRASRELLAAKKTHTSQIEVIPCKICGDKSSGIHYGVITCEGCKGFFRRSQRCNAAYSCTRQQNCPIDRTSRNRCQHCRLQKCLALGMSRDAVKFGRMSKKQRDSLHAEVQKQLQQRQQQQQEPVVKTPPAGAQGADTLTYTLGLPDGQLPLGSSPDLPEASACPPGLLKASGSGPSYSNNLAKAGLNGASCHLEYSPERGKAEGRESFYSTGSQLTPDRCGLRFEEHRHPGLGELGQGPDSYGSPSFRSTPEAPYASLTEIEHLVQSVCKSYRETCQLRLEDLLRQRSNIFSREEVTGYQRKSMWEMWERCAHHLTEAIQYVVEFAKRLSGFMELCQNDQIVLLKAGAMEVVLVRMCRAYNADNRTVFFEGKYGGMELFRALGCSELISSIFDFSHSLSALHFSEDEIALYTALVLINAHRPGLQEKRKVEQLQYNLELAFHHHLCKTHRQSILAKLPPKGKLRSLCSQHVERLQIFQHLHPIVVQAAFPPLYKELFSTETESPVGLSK
Sequence of Peroxisome proliferator-activated receptor gamma (Homo sapiens) (P37231 whole entry, looked up, the tested form may be a part): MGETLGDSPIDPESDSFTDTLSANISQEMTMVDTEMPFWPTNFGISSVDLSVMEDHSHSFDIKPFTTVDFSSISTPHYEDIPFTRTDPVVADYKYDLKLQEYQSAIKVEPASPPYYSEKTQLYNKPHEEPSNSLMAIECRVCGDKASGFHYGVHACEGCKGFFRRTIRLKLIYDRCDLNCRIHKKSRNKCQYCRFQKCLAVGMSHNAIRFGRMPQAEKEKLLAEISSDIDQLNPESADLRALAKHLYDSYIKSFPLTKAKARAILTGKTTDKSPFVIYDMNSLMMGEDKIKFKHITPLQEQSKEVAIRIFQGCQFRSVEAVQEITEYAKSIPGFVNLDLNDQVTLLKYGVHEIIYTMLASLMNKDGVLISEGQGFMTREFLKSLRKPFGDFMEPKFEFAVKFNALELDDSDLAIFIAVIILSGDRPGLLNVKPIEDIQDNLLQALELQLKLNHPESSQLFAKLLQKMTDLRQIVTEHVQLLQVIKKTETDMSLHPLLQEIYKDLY
Sequence of human Retinoid X Receptor beta (RXRb), RXRB (gene 6257) (P28702 whole entry, looked up, the tested form may be a part): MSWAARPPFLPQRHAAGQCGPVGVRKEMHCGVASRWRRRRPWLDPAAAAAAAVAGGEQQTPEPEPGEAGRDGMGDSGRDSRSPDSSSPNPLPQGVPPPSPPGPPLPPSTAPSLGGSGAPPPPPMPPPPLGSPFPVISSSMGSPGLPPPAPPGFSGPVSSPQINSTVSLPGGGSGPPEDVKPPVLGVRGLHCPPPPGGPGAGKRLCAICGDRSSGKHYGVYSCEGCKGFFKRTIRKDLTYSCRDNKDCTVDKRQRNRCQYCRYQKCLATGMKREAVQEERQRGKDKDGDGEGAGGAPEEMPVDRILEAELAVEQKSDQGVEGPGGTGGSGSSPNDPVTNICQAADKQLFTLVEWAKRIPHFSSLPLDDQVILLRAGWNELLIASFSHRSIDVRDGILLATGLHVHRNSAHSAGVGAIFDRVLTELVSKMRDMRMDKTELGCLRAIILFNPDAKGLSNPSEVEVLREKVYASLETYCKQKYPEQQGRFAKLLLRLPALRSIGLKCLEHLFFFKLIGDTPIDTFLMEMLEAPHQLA
Sequence of human RAR-related Orphan Receptor beta (RORb), RORB (gene 6096) (Q92753 whole entry, looked up, the tested form may be a part): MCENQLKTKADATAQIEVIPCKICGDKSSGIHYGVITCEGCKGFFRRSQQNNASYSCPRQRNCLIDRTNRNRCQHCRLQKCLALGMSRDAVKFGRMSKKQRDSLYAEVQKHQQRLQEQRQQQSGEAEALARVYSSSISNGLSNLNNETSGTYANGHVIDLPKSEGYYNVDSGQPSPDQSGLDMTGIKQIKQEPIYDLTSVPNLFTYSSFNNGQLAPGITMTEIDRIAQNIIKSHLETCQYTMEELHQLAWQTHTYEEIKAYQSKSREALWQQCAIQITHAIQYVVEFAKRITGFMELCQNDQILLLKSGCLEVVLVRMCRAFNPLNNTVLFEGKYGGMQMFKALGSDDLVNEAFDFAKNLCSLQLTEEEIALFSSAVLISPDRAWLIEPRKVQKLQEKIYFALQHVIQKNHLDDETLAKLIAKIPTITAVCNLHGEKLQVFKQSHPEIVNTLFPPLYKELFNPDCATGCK
Sequence of human Thyroid Receptor alpha (THRa1), THRA (gene 7067) (P10827 whole entry, looked up, the tested form may be a part): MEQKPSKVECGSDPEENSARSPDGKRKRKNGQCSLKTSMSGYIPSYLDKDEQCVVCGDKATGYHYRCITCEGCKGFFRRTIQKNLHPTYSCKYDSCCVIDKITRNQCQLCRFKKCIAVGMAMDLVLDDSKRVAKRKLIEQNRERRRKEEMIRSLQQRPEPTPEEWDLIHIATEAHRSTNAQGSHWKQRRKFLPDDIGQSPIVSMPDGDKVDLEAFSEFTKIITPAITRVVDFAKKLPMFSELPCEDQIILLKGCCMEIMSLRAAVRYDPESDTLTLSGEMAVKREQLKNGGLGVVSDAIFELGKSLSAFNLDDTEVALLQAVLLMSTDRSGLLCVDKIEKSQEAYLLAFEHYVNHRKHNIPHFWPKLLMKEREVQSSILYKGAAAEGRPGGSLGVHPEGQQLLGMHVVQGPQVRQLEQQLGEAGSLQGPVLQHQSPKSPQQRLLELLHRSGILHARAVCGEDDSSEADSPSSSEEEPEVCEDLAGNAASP
Sequence of Nuclear receptor subfamily 1 group I member 2 (Homo sapiens) (O75469 whole entry, looked up, the tested form may be a part): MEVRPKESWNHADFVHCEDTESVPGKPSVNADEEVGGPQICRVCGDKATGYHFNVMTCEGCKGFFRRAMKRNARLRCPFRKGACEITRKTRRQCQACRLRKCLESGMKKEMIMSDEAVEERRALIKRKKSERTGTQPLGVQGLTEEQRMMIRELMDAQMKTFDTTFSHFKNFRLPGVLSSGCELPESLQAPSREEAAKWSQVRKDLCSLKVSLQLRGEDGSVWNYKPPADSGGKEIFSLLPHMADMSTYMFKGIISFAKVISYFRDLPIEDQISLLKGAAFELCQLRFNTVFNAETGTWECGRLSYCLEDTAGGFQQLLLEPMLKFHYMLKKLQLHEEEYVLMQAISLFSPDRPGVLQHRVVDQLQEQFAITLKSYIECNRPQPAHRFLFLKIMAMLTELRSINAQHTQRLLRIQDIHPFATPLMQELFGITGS
Sequence of human Retinoic Acid Receptor beta (RARb), RARB (gene 5915) (P10826 whole entry, looked up, the tested form may be a part): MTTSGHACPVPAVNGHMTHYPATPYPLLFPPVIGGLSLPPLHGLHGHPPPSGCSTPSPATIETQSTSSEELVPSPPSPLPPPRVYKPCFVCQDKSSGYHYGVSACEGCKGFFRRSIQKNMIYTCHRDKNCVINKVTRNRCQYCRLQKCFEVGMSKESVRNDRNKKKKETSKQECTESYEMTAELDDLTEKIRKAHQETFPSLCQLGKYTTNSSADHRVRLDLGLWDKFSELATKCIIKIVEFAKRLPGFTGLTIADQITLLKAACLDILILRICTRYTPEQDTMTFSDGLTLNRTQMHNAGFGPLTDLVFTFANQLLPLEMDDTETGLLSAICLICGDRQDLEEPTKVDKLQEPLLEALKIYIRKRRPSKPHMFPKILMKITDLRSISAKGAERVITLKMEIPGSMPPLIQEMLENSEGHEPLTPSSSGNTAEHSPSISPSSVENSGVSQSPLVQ
Sequence of Retinoic acid receptor RXR-alpha (Homo sapiens) (P19793 whole entry, looked up, the tested form may be a part): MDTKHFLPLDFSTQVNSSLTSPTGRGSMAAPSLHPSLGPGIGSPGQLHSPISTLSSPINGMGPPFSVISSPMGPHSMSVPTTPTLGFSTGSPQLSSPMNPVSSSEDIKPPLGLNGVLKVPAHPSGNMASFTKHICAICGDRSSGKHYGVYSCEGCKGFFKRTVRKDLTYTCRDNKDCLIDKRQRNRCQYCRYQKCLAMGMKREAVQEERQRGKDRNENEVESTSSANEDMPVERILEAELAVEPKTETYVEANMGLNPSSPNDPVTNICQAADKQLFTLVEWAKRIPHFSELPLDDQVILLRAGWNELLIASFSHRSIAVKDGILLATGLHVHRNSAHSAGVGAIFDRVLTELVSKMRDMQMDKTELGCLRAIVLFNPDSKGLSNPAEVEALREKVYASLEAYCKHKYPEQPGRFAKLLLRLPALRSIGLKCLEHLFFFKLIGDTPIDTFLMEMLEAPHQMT
Sequence of human Peroxisome Proliferator-activated Receptor alpha (PPARa), PPARA (gene 5465) (Q07869 whole entry, looked up, the tested form may be a part): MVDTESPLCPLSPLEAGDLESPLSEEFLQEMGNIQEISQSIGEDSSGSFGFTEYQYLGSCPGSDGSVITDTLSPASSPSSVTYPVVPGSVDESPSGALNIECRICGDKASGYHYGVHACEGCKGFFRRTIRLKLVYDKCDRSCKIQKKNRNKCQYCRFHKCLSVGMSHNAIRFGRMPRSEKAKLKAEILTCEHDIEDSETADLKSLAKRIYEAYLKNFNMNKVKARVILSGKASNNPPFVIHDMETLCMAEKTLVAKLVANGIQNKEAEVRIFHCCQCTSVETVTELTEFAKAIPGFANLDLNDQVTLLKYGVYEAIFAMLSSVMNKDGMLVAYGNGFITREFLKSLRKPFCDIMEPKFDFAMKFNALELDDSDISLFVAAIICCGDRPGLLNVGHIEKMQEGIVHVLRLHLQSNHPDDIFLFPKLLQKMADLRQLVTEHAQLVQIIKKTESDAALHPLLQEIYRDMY
Sequence of human Retinoic Acid Receptor gamma (RARg), RARG (gene 5916) (P13631 whole entry, looked up, the tested form may be a part): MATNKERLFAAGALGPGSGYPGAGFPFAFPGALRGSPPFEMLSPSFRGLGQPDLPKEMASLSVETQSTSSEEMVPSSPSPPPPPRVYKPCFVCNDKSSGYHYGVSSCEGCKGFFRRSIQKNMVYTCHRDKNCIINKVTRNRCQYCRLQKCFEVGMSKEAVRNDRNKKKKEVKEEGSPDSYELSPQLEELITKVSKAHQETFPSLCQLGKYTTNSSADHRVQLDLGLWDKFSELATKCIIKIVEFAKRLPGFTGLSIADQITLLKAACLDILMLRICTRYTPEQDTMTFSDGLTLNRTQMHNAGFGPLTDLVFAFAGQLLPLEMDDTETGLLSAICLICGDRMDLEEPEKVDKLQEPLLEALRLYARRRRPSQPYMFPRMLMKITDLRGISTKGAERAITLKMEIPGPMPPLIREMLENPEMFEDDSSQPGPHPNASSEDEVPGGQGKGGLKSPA

CC(C#N)CCC#N (centres undefined)
outcome [1]: inactive | outcome [2]: inactive | outcome [3]: inactive | outcome [4]: inactive | outcome [5]: inactive | outcome [6]: inactive | outcome [7]: inactive | outcome [8]: inactive

C[C@@H](Oc1ccc(Cl)cc1Cl)C(=O)O
outcome [1]: inactive | outcome [9]: inactive | AC50 [4]: 49.4 µM (active) | outcome [6]: inactive | outcome [7]: inactive | outcome [8]: inactive

O=Cc1cccc(Oc2ccccc2)c1
outcome [1]: inactive | outcome [10]: inactive | outcome [11]: inactive | outcome [12]: inactive | outcome [9]: inactive | outcome [13]: inactive | outcome [3]: inactive | outcome [14]: inactive | outcome [4]: inactive | outcome [15]: inactive | outcome [7]: inactive | outcome [8]: inactive

CC(=O)C=C(C)C
outcome [1]: inactive | outcome [9]: inactive | outcome [3]: inactive | outcome [5]: inactive | outcome [6]: inactive | outcome [15]: inactive | outcome [16]: inactive | outcome [7]: inactive

Nc1cccc(Cl)c1
outcome [1]: inactive | outcome [9]: inactive | outcome [15]: inactive | outcome [7]: inactive | outcome [8]: inactive

Nc1ccc(Cl)cc1C(=O)c1ccccc1
outcome [1]: inactive | outcome [9]: inactive | outcome [2]: inactive | AC50 [4]: 25.8 µM (active) | AC50 [5]: 10.5 µM (active) | outcome [17]: inactive | outcome [16]: inactive | AC50 [7]: 21.9 µM (active) | outcome [8]: inactive

CCOP(=S)(OCC)Oc1ccc(S(C)=O)cc1 (centres undefined)
outcome [1]: inactive | outcome [10]: inactive | outcome [11]: inactive | outcome [12]: inactive | outcome [2]: inactive | outcome [13]: inactive | outcome [3]: inactive | outcome [18]: inactive | outcome [14]: inactive | outcome [4]: inactive | AC50 [5]: 7.06 µM (active) | outcome [6]: inactive | outcome [15]: inactive | outcome [16]: inactive | outcome [7]: inactive | outcome [8]: inactive

OCc1ccco1
outcome [1]: inactive | outcome [10]: inactive | outcome [11]: inactive | outcome [12]: inactive | outcome [13]: inactive | AC50 [14]: 19.8 µM (active) | AC50 [4]: 39.7 µM (active) | outcome [15]: inactive | outcome [17]: inactive | outcome [16]: inactive

CC(=[OH+])/C=C(/C)[O-].CC(=[OH+])/C=C(/C)[O-].CC(=[OH+])/C=C(/C)[O-].[Al]
outcome [1]: inactive | outcome [9]: inactive | outcome [4]: inactive | outcome [15]: inactive | outcome [17]: inactive | outcome [16]: inactive | outcome [7]: inactive | outcome [8]: inactive

Cc1cc(Cl)ccc1O[C@H](C)C(=O)O
outcome [1]: inactive | outcome [9]: inactive | outcome [2]: inactive | AC50 [4]: 37.4 µM (active) | outcome [15]: inactive

Clc1ccc(COC(Cn2ccnc2)c2ccc(Cl)cc2Cl)cc1 (centres undefined)
outcome [1]: inactive | AC50 [9]: 0.0853 µM (active) | outcome [2]: inactive | AC50 [4]: 4.84 µM (active) | AC50 [5]: 0.44 µM (active) | outcome [16]: inactive | AC50 [7]: 0.103 µM (active)

Source: PubChem BioAssay (EPA / NIEHS)
